Experimental data from the supplement of paper PMC9399229.
The full ranking holds about 1,900 compounds; the median of “relative cell viability (CellTiter-Glo), compound plus cabozantinib, relative to the cabozantinib arm (arm median 1.05; reference not stated)” is about 1.1, and the lowest 2% start at about 0.15. The full list was thinned out, with the lowest values kept by preference.

tested on: Hep3B; assay: relative cell viability (CellTiter-Glo), compound plus cabozantinib, relative to the cabozantinib arm (arm median 1.05; reference not stated) (fraction); higher = more viable cells (less growth inhibition); details: cabozantinib 2 µM; 4 days

Structure (SMILES) | relative cell viability
CC(C)N(CCCNC(=O)Nc1ccc(C(C)(C)C)cc1)C[C@H]1O[C@@H](n2ccc3c(N)ncnc32)[C@H](O)[C@@H]1O | 1.07
O=C1c2c(O)cc(O)cc2O[C@H](c2cc(O)c(O)c(O)c2)[C@H]1O [Dihydromyricetin] | 0.985
CC(C)[C@H](O)C(=O)N[C@@H](C)C(=O)N[C@@H]1C(=O)N(C)CCc2ccccc21 | 1.01
CCN(c1cc(-c2ccc(CN3CCOCC3)cc2)cc(C(=O)NCc2c(C)cc(C)[nH]c2=O)c1C)C1CCOCC1 | 0.911
CN1CCN(CCCNc2ncc(Cl)c(-c3cc4c(C(=O)NC5CC5)cccc4s3)n2)CC1 | 1.1
CCNC(=O)CCC/C=C\C[C@@H]1[C@@H](/C=C/[C@@H](O)CCc2ccccc2)[C@H](O)C[C@@H]1O [Bimatoprost] | 1.16
C[C@H]1CO[C@@H]2Cn3cc(C(=O)NCc4ccc(F)cc4F)c(=O)c(O)c3C(=O)N12 | 1.1
Cc1noc(NS(=O)(=O)c2ccc(N)cc2)c1C [Sulfisoxazole] | 1.01
CCOc1nc2cccc(C(=O)OCc3oc(=O)oc3C)c2n1Cc1ccc(-c2ccccc2-c2noc(=O)[nH]2)cc1 [Azilsartan Medoxomil] | 1.22
O=C(Nc1ncc(SCCN2CCCC2)s1)[C@]1(c2ccc(S(=O)(=O)C3CC3)cc2)C[C@H]1C1CCCCC1 | 0.963
CCOc1cc(C(=O)N2CCC(N3CCN(C)CC3)CC2)ccc1Nc1ncc2c(n1)N(C1CCCC1)c1ccccc1C(=O)N2C | 0.703
CC(C=CC1(O)C(C)=CC(=O)CC1(C)C)=CC(=O)O (stereo not drawn) [Abscisic Acid (Dormin)] | 1.08
O=c1c2ccccc2oc2ccccc12 [Xanthone] | 1.08
Cc1cc(F)c(Nc2ncnc3cc(OCc4ccccc4)ccc23)cc1O | 1.05
O=NO [Sodium Nitrite] | 1.09
CCc1c(C(=O)NCCc2ccc(N3CCCCC3)cc2)[nH]c2ccc(Cl)cc12 | 0.997
CC(C)(C#N)c1cc(Cn2cncn2)cc(C(C)(C)C#N)c1 [Anastrozole] | 1.1
C/C(O)=C(\C#N)C(=O)Nc1ccc(C(F)(F)F)cc1 [Teriflunomide] | 0.922
CC[C@H](c1ccc(O)cc1)[C@@H](CC)c1ccc(O)cc1 [Hexestrol] | 1.19
CC(C(=O)O)c1ccc2c(c1)CC(=O)c1ccccc1S2 (stereo not drawn) [Zaltoprofen] | 1.17
CSc1cccc(Nc2ncc3cc(-c4c(Cl)cccc4Cl)c(=O)n(C)c3n2)c1 | 0.748
OCC(CO)N[C@H]1C[C@](O)(CO)[C@@H](O)[C@H](O)[C@H]1O [Voglibose] | 1.28
Nc1nc(O)c2ncn(CCC(CO)CO)c2n1 [Penciclovir] | 1.08
